We go through 11 molecules from PubChem BioAssay.

This experiment in a line: small-molecule microarray binders of probe aEGFR, primary screen, biochemical, biotinylated probe, 635/667 nm fluorescence (AID 1097).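 Also: probe is a biotinylated anti-EGFR antibody binding compounds printed on slides; score combines fluorescence near 667 nm and signal to noise of each spot.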 As to conditions: higher = more signal.
For the molecule `COc1ccc(C(O)C2C=CC3C(=O)N(c4ccccc4)C(=O)C3N2Nc2ccc(C#N)cc2)c2ccccc12` (stereo unspecified), the composite z-score is -0.0424.
In the case of `COCCOC(=O)N1C(=O)[C@@]2(c3ccccc31)[C@H](C(=O)N1CCN(c3ncccn3)CC1)[C@H]1C(=O)O[C@H](c3ccccc3)[C@H](c3ccccc3)N1[C@@H]2c1ccc(OCCO)cc1`, the composite z-score was 0.325.
The molecule `CC=CC(O)C1C=CC2C(=O)N(c3ccccc3)C(=O)C2N1Nc1ccccc1` (stereo unspecified) had a composite z-score of 0.113.
In turn, `Cc1ccc(S[C@]2(C(=O)NCC(F)(F)F)CC(=O)N(Cc3ccccc3)[C@@H]2c2ccc(CO)cc2)cc1` returned a composite z-score of -0.178.
To `[N-]=[N+]=Nc1ccccc1C[C@@]1(C(=O)O)N=C(c2ccc(OCCCO)cc2)O[C@@H]1c1ccccc1` belongs -0.0952; to `COCCCNC(=O)[C@]1(Cc2ccccc2CN=[N+]=[N-])N=C(c2ccc(OCCCO)cc2)O[C@@H]1c1ccccc1`, 0.0316.
Next, `CC(C)OC(=O)CC(=O)CC(O)c1cccc(C#N)c1` (stereo unspecified): 0.0201; `CCCC=C(CCC)[C@@H](NP(=O)(c1ccccc1)c1ccccc1)c1ccc(C(F)(F)F)cc1`: 0.58.
The molecule `CCCN1C(=O)[C@]2(Cc3ccccc3)N=C(c3ccc(OCCCO)cc3)O[C@@H]2c2ccccc21` yielded a composite z-score of -0.0605.
For the molecule `C[C@]12C(=O)N(CCCCCCO)[C@@H]3C(=O)N(c4ccc(Cl)cc4)CC=CC31O[C@@H]1/C=C\CCCOC(=O)C12` (stereo partly specified), the composite z-score is -0.194.
`COCCOC(=O)N1C(=O)[C@@]2(c3ccccc31)[C@H](c1ccc(OCCO)cc1)N1[C@H](c3ccccc3)[C@H](c3ccccc3)OC(=O)[C@H]1[C@@H]2C(=O)Nc1nc2ccccc2s1` showed a composite z-score of -0.0039.
